Measurements published in the supplement of paper PMC12494721.
Structures can show the parent of a compound that is named as a salt.

What was measured:
Details in all cases: incubation time: 27 h, anaerobic, 37 °C;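 for the amine columns active = adjusted P below 0.05 in both replicates with a change the same way and a mean fold change under 0.8 or over 1.25; inactive = the rest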
[1] = tested on: Clostridium sporogenes DSM 1664; experiment: growth (OD595) fold change vs plate DMSO controls (fold change (ratio)); higher = more growth
Summary of the method: (§1)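 Growth is expressed as the fold change relative to the median of the DMSO control wells on each plate. Cultures in mGAM were grown anaerobically in 96-well plates for 27 h at 37 °C, shaken, and read at 595 nm. Readings were blank-subtracted, corrected for compound background with 20 µM compound solutions in water, and converted to OD with a calibration factor of 5. Fold changes above 1.5 were set to NA, and each value is the mean of 2 biological replicates.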

Escherichia coli IAI1 [2] = experiment: as above
Summary of the method: as §1

[3] = tested on: Klebsiella aerogenes DSM 30053; experiment: as above
Summary of the method: as §1

[4] = tested on: Ruminococcus gnavus DSM 108212; experiment: as above
Summary of the method: as §1

[5] = tested on: Klebsiella aerogenes DSM 30053; experiment: fold change of Histamine concentration vs plate DMSO controls (fold change (ratio)); higher = more amine produced, active = hit call of the paper (significant change in both replicates, either direction)
Summary of the method: (§2)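 Anaerobic mGAM cultures of four gut bacterial strains were grown at 37 °C for 27 h in 80 µL wells, starting at OD 0.1 before 1:1 dilution. Compounds were at 20 µM final (sweeteners 50 µM). Whole cultures were extracted with cold acetonitrile/methanol containing 0.1% formic acid and centrifuged. Amines were quantified by LC–triple-quadrupole MS (dynamic MRM) against external calibration curves and drift-corrected within batch. Each value is the fold change versus plate DMSO controls, averaged over 2 biological replicates.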

[6] = tested on: Clostridium sporogenes DSM 1664; experiment: fold change of Tryptamine concentration vs plate DMSO controls (fold change (ratio)); higher = more amine produced, active = hit call of the paper (significant change in both replicates, either direction)
Summary of the method: as §2

[7] = tested on: Ruminococcus gnavus DSM 108212; experiment: as above
Summary of the method: as §2

Escherichia coli IAI1 [8] = experiment: fold change of Putrescine concentration vs plate DMSO controls (fold change (ratio)); higher = more amine produced, active = hit call of the paper (significant change in both replicates, either direction)
Summary of the method: as §2

[9] = tested on: Klebsiella aerogenes DSM 30053; experiment: as above
Summary of the method: as §2

Escherichia coli IAI1 [10] = experiment: fold change of Cadaverine concentration vs plate DMSO controls (fold change (ratio)); higher = more amine produced, active = hit call of the paper (significant change in both replicates, either direction)
Summary of the method: as §2

[11] = tested on: Klebsiella aerogenes DSM 30053; experiment: as above
Summary of the method: as §2

[12] = tested on: Ruminococcus gnavus DSM 108212; experiment: fold change of 2-Phenylethylamine concentration vs plate DMSO controls (fold change (ratio)); higher = more amine produced, active = hit call of the paper (significant change in both replicates, either direction)
Summary of the method: as §2

| SMILES | growth [1] | growth (Escherichia coli IAI1 [2]) | growth [3] | growth [4] | fold change of Histamine concentration [5] | fold change of Tryptamine concentration [6] | fold change of Tryptamine concentration [7] | fold change of Putrescine concentration (Escherichia coli IAI1 [8]) | fold change of Putrescine concentration [9] | fold change of Cadaverine concentration (Escherichia coli IAI1 [10]) | fold change of Cadaverine concentration [11] | fold change of 2-Phenylethylamine concentration [12] |
| --- | --- | --- | --- | --- | --- | --- | --- | --- | --- | --- | --- | --- |
| CN1CCN(C2Cc3ccccc3Sc3ccc(Cl)cc32)CC1 (stereo not drawn) [Octoclothepin maleate salt] (20 µM) | 0.962 | 0.98 | 0.941 | 0.931 | 1.01 (inactive) | 1.05 (inactive) | 0.848 (inactive) | 1.06 (inactive) | 1 (inactive) | 1.1 (inactive) | 0.99 (inactive) | 0.992 (inactive) |
| CC(C)NC[C@@H](O)COc1ccc(CC(N)=O)cc1 [(R,+) Atenolol] (20 µM) | 1.19 | 1.01 | 1.12 | 1.16 | 0.951 (inactive) | 1.05 (inactive) | 1.06 (inactive) | 1.19 (inactive) | 1.02 (inactive) | 0.921 (inactive) | 1.04 (inactive) | 1.08 (inactive) |
| CC(=O)O[C@@]12CO[C@@H]1C[C@H](O)[C@@]1(C)C(=O)[C@H](O)C3=C(C)[C@@H](OC(=O)[C@H](O)[C@@H](NC(=O)OC(C)(C)C)c4ccccc4)C[C@@](O)([C@@H](OC(=O)c4ccccc4)[C@H]21)C3(C)C [Docetaxel] (20 µM) | 0.864 | 1 | 1.03 | 1.05 | 1.05 (inactive) | 0.991 (inactive) | 1 (inactive) | 1.02 (inactive) | 1.01 (inactive) | 1.02 (inactive) | 0.998 (inactive) | 0.956 (inactive) |
| CCCCS(=O)(=O)N[C@@H](Cc1ccc(OCCCCC2CCNCC2)cc1)C(=O)O [Tirofiban hydrochloride] (20 µM) | 0.927 | 0.983 | 1.01 | 1.11 | 0.975 (inactive) | 0.943 (inactive) | 1.03 (inactive) | 0.994 (inactive) | 1 (inactive) | 1 (inactive) | 1.01 (inactive) | 1.02 (inactive) |
| CCCCC(C)(O)C/C=C/[C@H]1[C@H](O)CC(=O)[C@@H]1CCCCCCC(=O)OC (mixture of isomers) [Misoprostol] (20 µM) | 1.14 | 0.994 | 1.03 | 1.19 | 1.04 (inactive) | 0.979 (inactive) | 0.987 (inactive) | 0.988 (inactive) | 1.02 (inactive) | 0.994 (inactive) | 0.995 (inactive) | 0.945 (inactive) |
| NC(N)=Nc1nc(CSCC/C(N)=N/S(N)(=O)=O)cs1 [Famotidine] (20 µM) | 0.878 | 0.928 | 0.855 | 0.824 | 1.04 (inactive) | 1.02 (inactive) | 1.03 (inactive) | 1.03 (inactive) | 0.999 (inactive) | 0.975 (inactive) | 0.99 (inactive) | 1.07 (inactive) |
| O=C(NCC(O)CO)c1c(I)c(C(=O)NCC(O)CO)c(I)c(N(CCO)C(=O)CO)c1I (stereo not drawn) [Ioversol] (20 µM) | 1.09 | 0.998 | 1.01 | 1.11 | 0.997 (inactive) | 1.11 (inactive) | 1.11 (inactive) | 0.923 (inactive) | 0.975 (inactive) | 0.924 (inactive) | 1.02 (inactive) | 1.12 (inactive) |
| C=CCSCC1Nc2cc(Cl)c(S(N)(=O)=O)cc2S(=O)(=O)N1 (stereo not drawn) [Althiazide] (20 µM) | 1.06 | 1.11 | 1.01 | 1.02 | 0.981 (inactive) | 1.03 (inactive) | 1.24 (inactive) | 1.21 (inactive) | 1.03 (inactive) | 1.06 (inactive) | 1.12 (inactive) | 1.66 (active) |
| CC(N/C(=N\C#N)Nc1ccncc1)C(C)(C)C (stereo not drawn) [Pinacidil monohydrate] (20 µM) | 0.925 | 1 | 0.98 | 1.13 | 1.08 (inactive) | 0.982 (inactive) | 1.09 (inactive) | 1 (inactive) | 1 (inactive) | 1.04 (inactive) | 0.981 (inactive) | 1.1 (inactive) |
| O=C(CCNNC(=O)c1ccncc1)NCc1ccccc1 [Nialamide] (20 µM) | 0.952 | 0.991 | 1.02 | 0.89 | 1.03 (inactive) | 1.01 (inactive) | 1 (inactive) | 0.997 (inactive) | 1 (inactive) | 1.03 (inactive) | 0.998 (inactive) | 1.01 (inactive) |
| Nc1ccc(S(=O)(=O)Nc2ccccn2)cc1 [Sulfapyridine] (20 µM) | 0.891 | 1.06 | 1.04 | 1.03 | 1.05 (inactive) | 0.998 (inactive) | 1.02 (inactive) | 1.01 (inactive) | 1 (inactive) | 0.955 (inactive) | 0.994 (inactive) | 1.03 (inactive) |
| CN1CCC[C@@H]1CCO[C@](C)(c1ccccc1)c1ccc(Cl)cc1 [Clemastine fumarate] (20 µM) | 1.2 | 1.02 | 1.09 | 0.749 | 0.843 (inactive) | 1 (inactive) | 0.851 (inactive) | 1.06 (inactive) | 0.975 (inactive) | 1.12 (inactive) | 1.03 (inactive) | 0.886 (inactive) |
| N=C(N)N/N=C/c1c(Cl)cccc1Cl [Guanabenz acetate] (20 µM) | 0.918 | 0.923 | 0.914 | 1.48 | 1.02 (inactive) | 1.03 (inactive) | 1.02 (inactive) | 0.979 (inactive) | 0.99 (inactive) | 1.01 (inactive) | 0.973 (inactive) | 1.02 (inactive) |
| NS(=O)(=O)c1cc2c(cc1Cl)NC(Cc1ccccc1)NS2(=O)=O (stereo not drawn) [Benzylhydrochlorothiazide] (20 µM) | 1.04 | 1.05 | 0.986 | 0.982 | 0.96 (inactive) | 1.05 (inactive) | 1.06 (inactive) | 1.06 (inactive) | 0.971 (inactive) | 0.887 (inactive) | 1.01 (inactive) | 1.07 (inactive) |
| CC(=O)OCC(=O)[C@@]12N=C(C)O[C@@H]1C[C@H]1[C@@H]3CCC4=CC(=O)C=C[C@]4(C)[C@H]3[C@@H](O)C[C@@]12C [Deflazacort] (20 µM) | 0.981 | 0.976 | 0.986 | 0.905 | 1 (inactive) | 1.02 (inactive) | 1.07 (inactive) | 1.03 (inactive) | 1 (inactive) | 0.993 (inactive) | 0.991 (inactive) | 1.1 (inactive) |
| CC1CNc2c(cccc2S(=O)(=O)N[C@@H](CCCNC(=N)N)C(=O)N2CC[C@@H](C)C[C@@H]2C(=O)O)C1 (stereo partly drawn) [Argatroban] (20 µM) | 1.12 | 0.953 | 1.16 | 0.732 | 0.986 (inactive) | 0.976 (inactive) | 0.987 (inactive) | 0.978 (inactive) | 1.04 (inactive) | 1.01 (inactive) | 1 (inactive) | 0.937 (inactive) |
| N=c1nc(N2CCCCC2)cc(N)n1O [Minoxidil] (20 µM) | 0.888 | 0.963 | 1.03 | 0.722 | 0.98 (inactive) | 0.937 (inactive) | 1.01 (inactive) | 0.982 (inactive) | 0.987 (inactive) | 0.995 (inactive) | 1.01 (inactive) | 1.05 (inactive) |
| O=c1[nH]c(=O)n([C@H]2C[C@H](O)[C@@H](CO)O2)cc1I [Idoxuridine] (20 µM) | 0.856 | 1.02 | 1.04 | 0.871 | 1.03 (inactive) | 1.25 (active) | 1.05 (inactive) | 1.18 (inactive) | 1.02 (inactive) | 0.982 (inactive) | 1 (inactive) | 1.08 (inactive) |
| NC(=O)N1c2ccccc2CC(=O)c2ccccc21 [Oxcarbazepine] (20 µM) | 0.964 | 1.01 | 0.977 | 1 | 1.07 (inactive) | 0.996 (inactive) | 1.02 (inactive) | 1 (inactive) | 1.01 (inactive) | 1.02 (inactive) | 0.994 (inactive) | 1.01 (inactive) |
| O=C(O)CCC(=O)c1ccc(-c2ccccc2)cc1 [Fenbufen] (20 µM) | 1.02 | 1.02 | 0.996 | 0.921 | 0.97 (inactive) | 0.991 (inactive) | 1.04 (inactive) | 1.04 (inactive) | 0.989 (inactive) | 0.969 (inactive) | 0.998 (inactive) | 1.06 (inactive) |
| CN1C(=O)CC(c2ccccc2)C1=O (stereo not drawn) [Phensuximide] (20 µM) | 0.976 | 1.28 | 0.996 | 1.05 | 1.04 (inactive) | 1.03 (inactive) | 1.03 (inactive) | 1.21 (inactive) | 1.01 (inactive) | 1.01 (inactive) | 0.989 (inactive) | 1.02 (inactive) |
| CC(=O)OCC1=C(C(=O)O)N2C(=O)[C@@H](NC(=O)Cc3cccs3)[C@H]2SC1 [Cephalothin sodium salt] (20 µM) | 0 | 1.29 | 1.11 | 0.125 | 1.1 (inactive) | 0.0346 (active) | 0.0635 (active) | 1.17 (inactive) | 1.02 (inactive) | 1.62 (inactive) | 1.01 (inactive) | 0.0703 (active) |
| CC(=O)OCC(=O)[C@@]1(O)CC[C@H]2[C@@H]3CCC4=CC(=O)CC[C@]4(C)[C@@]3(F)[C@@H](O)C[C@@]21C [Fludrocortisone acetate] (20 µM) | 0.949 | 1.09 | 1.03 | 1.06 | 1.01 (inactive) | 1 (inactive) | 1.01 (inactive) | 1.09 (inactive) | 1 (inactive) | 1.02 (inactive) | 1 (inactive) | 0.966 (inactive) |
| NC[C@@H]1O[C@H](O[C@H]2[C@@H](O)[C@H](O[C@@H]3[C@@H](O)[C@H](N)C[C@H](N)[C@H]3O[C@H]3O[C@H](CN)[C@@H](O)[C@H](O)[C@H]3N)O[C@@H]2CO)[C@H](N)[C@@H](O)[C@@H]1O [Neomycin sulfate] (20 µM) | 0.902 | 0.997 | 1.02 | 0.938 | 0.893 (inactive) | 1.16 (inactive) | 1.08 (inactive) | 0.954 (inactive) | 0.966 (inactive) | 0.897 (inactive) | 1.02 (inactive) | 1.11 (inactive) |
